From PubChem BioAssay (NCI) come the findings set out here.

Values joined by “and” are separate entries in the source; they are usually repeats but may differ in a detail not shown here. Identical values can stand only once. Compounds without any hit were thinned out: in the full panel of roughly 83,000, 20% have a hit.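 Single-concentration screen, 48 h exposure, 96-well plates. Endpoint: percent growth. Below 10 = active.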 Unmarked numbers belong to inactive results. Active and inactive are the calls of the source.

Test systems include DU-145 prostate; K-562 leukemia; MALME-3M melanoma; MDA-MB-231 breast; RXF 393 renal; SF-268 CNS; SF-295 CNS; SF-539 CNS; UACC-257 melanoma; M14 melanoma.
What all share (assay): NCI-60 one-dose screen, 48 h (100 = growth as untreated, 0 = no growth, -100 = all killed)
Holding throughout (settings): 10 µM unless noted

`CCOc1ccc(C(=O)Cc2ccccc2)cc1`: the growth in the assay with DU-145 prostate is 105% and 112%; with K-562 leukemia it was 108% and 103%; with MALME-3M melanoma, 101%; with MDA-MB-231 breast, 113% and 102%; in the assay on RXF 393 renal, 117% and 96.4%; in the assay with SF-268 CNS it was 110% and 117%. In addition, the growth in the assay on SF-295 CNS is 121% and 89.3%; in the assay with SF-539 CNS, 101% and 116%; in the assay with UACC-257 melanoma, 110% and 99.2%; in the assay with M14 melanoma, 114% and 106%.

`COc1cc(F)c(/C=C/c2cc(/C=C/c3cc(OC)c(OC)cc3F)n(-c3cc(F)cc(F)c3)n2)cc1OC`: the growth in the assay with DU-145 prostate is 43.1%; in the assay with K-562 leukemia, 20.3%; in the assay on MALME-3M melanoma, -6.11% (active); in the assay with MDA-MB-231 breast it was 54.9%; in the assay on RXF 393 renal, 85.6%; with SF-268 CNS it was 34%. The growth in the assay on SF-295 CNS was 54.2%; in the assay on SF-539 CNS, 83.4%; in the assay on UACC-257 melanoma it was 24%; in the assay with M14 melanoma it was -19.5% (active).

As for `CNC(=O)c1cc(Oc2ccc3nc(NC(=O)Nc4ccc(C(F)(F)F)cc4)sc3c2)ccn1`, the growth is 48.9% in the assay on DU-145 prostate; 76.3% with K-562 leukemia; 20.8% in the assay on MALME-3M melanoma; 63.5% with MDA-MB-231 breast; 85.5% in the assay on RXF 393 renal; 65% in the assay on SF-268 CNS. The growth in the assay on SF-295 CNS was 63.2%; in the assay on SF-539 CNS, 82.2%; in the assay on UACC-257 melanoma it was 86.7%; in the assay on M14 melanoma, 35.8%.

Consider `O=C(NCc1ccc(Cn2c(=O)sn(-c3ccc(Cl)cc3)c2=O)cc1)OCc1ccc2c(Cl)cc(Cl)c(O)c2n1`, for which the growth with DU-145 prostate was 44.8%; with K-562 leukemia, 29.8%; with MALME-3M melanoma it was 78.3%; with MDA-MB-231 breast, 72%; in the assay on RXF 393 renal, 25.8%; in the assay with SF-268 CNS, 54.6%. The growth in the assay on SF-295 CNS was 18.2%; in the assay on SF-539 CNS, 42.5%; in the assay with UACC-257 melanoma it was 78.1%; with M14 melanoma, 50.5%.

With `Cc1ccc2[nH]c(=S)[nH]c(=O)c2c1`, the growth is 109% in the assay with DU-145 prostate; 97.1% in the assay with K-562 leukemia; 102% in the assay with MALME-3M melanoma; 109% in the assay on MDA-MB-231 breast; 104% in the assay with RXF 393 renal; 100% in the assay on SF-268 CNS. For the same molecule, the growth with SF-295 CNS was 104%; in the assay with SF-539 CNS it was 99.7%; in the assay with UACC-257 melanoma, 101%; with M14 melanoma, 101%.

In the case of `CCCCCCCCCCCCC[C@H](O)C[C@H](O)[C@H](C)N`, the growth in the assay with DU-145 prostate is 96.9% [1.25 µM]; in the assay on K-562 leukemia it was 102% [1.25 µM]; in the assay with MALME-3M melanoma, 132% [1.25 µM]; in the assay on MDA-MB-231 breast it was 90% [1.25 µM]; in the assay with RXF 393 renal, 8.68% [1.25 µM] (active); with SF-268 CNS it was 115% [1.25 µM]. The growth is 108% [1.25 µM] in the assay with SF-295 CNS, 100% [1.25 µM] with SF-539 CNS, 113% [1.25 µM] in the assay on UACC-257 melanoma and 95.9% [1.25 µM] in the assay on M14 melanoma.

On to `CC/C(=C(/c1ccc(O)cc1)c1ccc(OCCN2CCCCCC2)cc1)c1ccc(Cl)cc1`, for which the growth in the assay with DU-145 prostate was 82.9%; with K-562 leukemia, -21.5% (active); with MALME-3M melanoma, 47.5%; in the assay with MDA-MB-231 breast it was 88.4%; with RXF 393 renal, 63.7%; in the assay with SF-268 CNS it was 63.4%. Besides, the growth was 87.8% with SF-295 CNS, 78.2% with SF-539 CNS, 87.3% in the assay with UACC-257 melanoma and 17% in the assay on M14 melanoma.

In the case of `CC[C@]12CN3CCc4c([nH]c5ccccc45)[C@@](C(=O)OC)(c4cc5c(cc4OC)N(C)[C@H]4[C@@](O)(C(=O)OC)[C@H](OC(C)=O)[C@]6(CC)C=CCN7CC[C@]54[C@@H]76)CC(C3)[C@H]1O2` (stereo not given in full), the growth with DU-145 prostate is -21.8% (active); with K-562 leukemia, 16.6%; with MALME-3M melanoma, 56.1%; with MDA-MB-231 breast, -28.8% (active); with RXF 393 renal, 10.2%; in the assay on SF-268 CNS, 26.4%. In addition, the growth was -22.9% (active) with SF-295 CNS, 2.86% (active) in the assay with SF-539 CNS, 42.3% in the assay with UACC-257 melanoma and -29.3% (active) in the assay on M14 melanoma.

Turning to `O=C1OCC2=C1C(c1cccc(C(F)(F)F)c1)c1cc3c(cc1N2CCO)OCCO3` (stereo not given), the growth is 16% in the assay on DU-145 prostate; 9.6% (active) in the assay with K-562 leukemia; 49.5% with MALME-3M melanoma; 37.6% in the assay with MDA-MB-231 breast; 10.9% with RXF 393 renal; 38.8% with SF-268 CNS. Also, the growth was 0.743% (active) with SF-295 CNS, -8.3% (active) with SF-539 CNS, 65.3% with UACC-257 melanoma and -6.89% (active) in the assay with M14 melanoma.

Turning to `Nc1[nH]nc(Nc2ccccc2)c1-c1nc2ccccc2s1`, the growth in the assay with DU-145 prostate was 27.8%; with K-562 leukemia, 4.83% (active); with MALME-3M melanoma, 83.4%; in the assay with MDA-MB-231 breast it was -17% (active); with RXF 393 renal, 36.3%; in the assay with SF-268 CNS, 31%. In addition, the growth in the assay with SF-295 CNS is 28.6%; with SF-539 CNS, 55.1%; with UACC-257 melanoma, 50.6%; with M14 melanoma it was 6.41% (active).

`CONC1=Nc2cc(NC(N)=NCc3ccccc3)c(N(C)C3CCCCC3)cc2OC1`: the growth in the assay on DU-145 prostate was 72.6%; with K-562 leukemia, 23.6%; with MALME-3M melanoma, 78.6%; in the assay on MDA-MB-231 breast, 25.5%; in the assay on RXF 393 renal, 41.2%; in the assay with SF-268 CNS, 68.1%. Besides, the growth in the assay on SF-295 CNS is 83.3%; with SF-539 CNS, 75.9%; with UACC-257 melanoma, 89.5%; in the assay with M14 melanoma, 78.1%.

Consider `O=C(N/N=C/c1ccc(O)cc1O)c1cccc(Nc2ccnc(C(F)(F)F)c2)c1`, for which the growth with DU-145 prostate was 17.7%; with K-562 leukemia, 21.6%; in the assay with MALME-3M melanoma it was 2.77% (active); in the assay on MDA-MB-231 breast, 41.3%; in the assay with RXF 393 renal it was 44.9%; in the assay with SF-268 CNS, 11.8%. In addition, the growth with SF-295 CNS is 20.4%; with SF-539 CNS, 8.62% (active); with UACC-257 melanoma, 36.3%; in the assay on M14 melanoma it was -1.76% (active).
